Source: the supplement of paper PMC6555819

Tests used:
Test in all cases: PBM binding z-score (relative to random genomic background probes); higher = stronger binding; sequences stand for … in GC…GCGATTGACAGCGTAGAATGAAGG
[1] = tested on: FXR:RXRa (NR concentration 270 nM, RXRa partner concentration 90 nM)
Method in brief: (§1)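 Scanned fluorescence from custom Agilent 4×180K protein-binding microarrays was regression-normalized. Binding z-scores use random background probes as reference. Ligand-free nuclear receptor dimers were incubated on the arrays for 1 h and detected with antibodies against each partner (one per run).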

[2] = tested on: LXRa:RXRa (NR concentration 270 nM, RXRa partner concentration 90 nM)
Method in brief: as §1

[3] = tested on: LXRa homodimer (NR concentration 270 nM)
Method in brief: as §1

[4] = tested on: LXRb:RXRa (NR concentration 270 nM, RXRa partner concentration 90 nM)
Method in brief: as §1

[5] = tested on: LXRb homodimer (NR concentration 270 nM)
Method in brief: as §1

[6] = tested on: PPARa:RXRa (NR concentration 270 nM, RXRa partner concentration 90 nM)
Method in brief: as §1

[7] = tested on: PPARg:RXRa (NR concentration 180 nM, RXRa partner concentration 90 nM)
Method in brief: as §1

[8] = tested on: PPARg:RXRa 270nM:90nM, anti-RXR (NR concentration 270 nM, RXRa partner concentration 90 nM)
Method in brief: as §1

[9] = tested on: PPARg:RXRa 30nM:10nM, anti-RXR (NR concentration 30 nM, RXRa partner concentration 10 nM)
Method in brief: as §1

[10] = tested on: PPARg:RXRa 90nM:30nM, anti-RXR (NR concentration 90 nM, RXRa partner concentration 30 nM)
Method in brief: as §1

[11] = tested on: PPARg:RXRa DBDmut IVT, anti-RXR (DBD mutation: RXRa K156A/R161A, NR concentration 270 nM, RXRa partner concentration 90 nM)
Method in brief: as §1

[12] = tested on: PPARg:RXRa IVT, anti-PPARg (NR concentration 270 nM, RXRa partner concentration 90 nM)
Method in brief: as §1

[13] = tested on: PPARg DBDmut:RXRa IVT, anti-PPARg (DBD mutation: PPARg1 K132A/R137A, NR concentration 270 nM, RXRa partner concentration 90 nM)
Method in brief: as §1

[14] = tested on: PPARg DBDmut IVT, anti-PPARg (DBD mutation: PPARg1 K132A/R137A, NR concentration 270 nM)
Method in brief: as §1

[15] = tested on: PPARg homodimer (NR concentration 180 nM)
Method in brief: as §1

[16] = tested on: PXR:RXRa (NR concentration 270 nM, RXRa partner concentration 90 nM)
Method in brief: as §1

[17] = tested on: PXR homodimer (NR concentration 270 nM)
Method in brief: as §1

[18] = tested on: RARa:RXR (NR concentration 270 nM, RXRa partner concentration 90 nM)
Method in brief: as §1

[19] = tested on: RARa homodimer (NR concentration 270 nM)
Method in brief: as §1

[20] = tested on: RARb:RXRa (NR concentration 270 nM, RXRa partner concentration 90 nM)
Method in brief: as §1

Sequence	PBM binding z-score [1]	PBM binding z-score [2]	PBM binding z-score [3]	PBM binding z-score [4]	PBM binding z-score [5]	PBM binding z-score [6]	PBM binding z-score [7]	PBM binding z-score [8]	PBM binding z-score [9]	PBM binding z-score [10]	PBM binding z-score [11]	PBM binding z-score [12]	PBM binding z-score [13]	PBM binding z-score [14]	PBM binding z-score [15]	PBM binding z-score [16]	PBM binding z-score [17]	PBM binding z-score [18]	PBM binding z-score [19]	PBM binding z-score [20]
TCGCCTAGGTCATTCAGGGGCCAGTATAGAAAGC	4.82	3.45	0.443	3.13	0.742	3.8	1.91	2.45	2.3	2.02	2.54	2.19	-0.243	-0.908	1.82	2.3	-0.0121	3.36	-0.254	3.96
TCATATAGGTAATACACGTGAAAGTCGGCATCTA	1.26	0.929	0.413	1.06	0.455	1.13	1.1	2.03	3.93	2.92	3.9	2.2	1.1	1.42	1.33	0.683	0.547	0.919	1.56	0.414
TTAACAAGGTGAGCTGAGGTCGTTGATCCAACTC	1.71	1.21	-0.57	0.45	-0.886	1.72	0.604	0.987	0.415	0.24	1.96	2.33	-0.0875	0.378	-0.141	4.89	0.519	1.62	-0.64	1.66
ATCTCGAGGTAAGACTCAGTTCAGTGAAGAACGC	0.0769	-0.0595	-0.0445	-0.053	-0.194	0.0746	0.0104	-0.287	-0.212	-0.236	-0.399	0.378	0.239	0.502	0.135	1.38	0.899	0.133	-0.44	0.228
TTACCAAGGTGAAGGTCGATGATCCCTCTGTAGA	1.25	0.976	-0.361	1.1	-0.706	2.27	2.29	3.58	1.74	3.24	1.53	3.14	-0.416	-0.0425	0.524	0.883	0.0636	1.36	0.0108	2.11
TCATATAAGTAAATGCTAGGTGAAAGTCCGATCT	1.12	1.03	0.543	0.645	0.419	1.3	0.711	2.49	4.34	3.6	3.04	0.569	0.642	0.691	1.1	0.626	0.422	0.789	1.78	0.428
AATACAGGGTCATCGGAGGCCAGAGTACGCACAG	7.32	6.52	2.37	4.98	1.28	6.1	6.72	6.12	2.64	4.8	2.24	4.03	1.88	1.83	2.39	5.97	0.898	4.9	1.32	4.47
ACCATTAGTTGACTTAGGGCAACCGATACGACGC	0.502	0.629	0.679	0.464	0.693	0.273	1.06	0.133	0.182	0.582	0.771	0.653	0.856	-0.189	0.706	0.147	0.618	0.916	0.526	0.973
GATACAGGGTCAGCTAGTGGCCAGAGTATGGAAA	4.54	2.31	-0.558	2.21	-0.762	4.49	3.55	3.25	0.61	1.77	1.03	2.29	-0.052	-0.0645	1.79	1.89	0.153	3.05	-0.0625	3.69
CCGACTGGGGCAAAGGTTACCAGACTCAGTACGA	1.56	1.7	-0.36	1.99	-1.21	5.91	10.5	8.66	8.75	9.25	4.51	5.88	-0.692	-1.09	0.726	2.48	-0.264	3.64	-0.558	2.66
CAGCCTAGGTCAGGTCCAGTATAGGAGGAACGTT	1.07	0.851	-0.352	0.578	-1.03	1.24	0.465	0.541	-0.0378	0.231	1.02	0.846	-0.384	-1.31	0.577	0.126	-0.567	0.528	-0.0442	3
CGTCCAAGGTCAGCAGGTAAGTGAAAGCGACGTG	5.48	3.22	-0.131	2.36	-0.25	4.3	3	3.31	0.585	2.28	2.46	2.83	0.325	-0.0804	2.47	2.54	-0.0164	3.47	1.22	5
ATATGTAAGTTAGCTGGGGTCATTCAGACTAGGC	4.05	3.87	1.64	4.47	0.895	4.17	1.49	2.48	0.721	1.49	0.965	1.4	0.49	0.596	1.64	5.82	6.58	5.31	0.998	2.47
ACTAGCAGGCCAAGGGTCACTCACGATTAGTCCG	2.5	2.67	0.186	2.74	-0.177	4.69	7.31	6.69	5.72	6.89	1.04	3.8	0.074	-0.149	1.92	3.09	-0.277	3.55	0.389	3.45
ATCGAAAGGTCGTGAGGTTAGTATACAGAAAGGC	5.61	4.18	0.638	3.63	0.777	5.04	3.95	4.19	1.92	3.08	0.453	2.21	1.19	1.52	2.32	3.74	0.823	4.8	1.16	3.99
